Experimental data: PubChem BioAssay
A number with no mark means an inactive call. The rule behind the calls is not given here.

The compounds below were run against Pantothenate synthetase (Mycobacterium tuberculosis (strain ATCC 25618 / H37Rv)) (UniProt P9WIL5) (assay: Coupled enzyme confirmation of inhibitors against recombinant Mtb PanC (AID 375;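 note: 0% = full reaction with vehicle and 100% = no enzyme background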)). Conditions: coupled enzyme assay; at 10 µM, hits give high values.
Sequence of Pantothenate synthetase (Mycobacterium tuberculosis (strain ATCC 25618 / H37Rv)) (P9WIL5 whole entry, looked up): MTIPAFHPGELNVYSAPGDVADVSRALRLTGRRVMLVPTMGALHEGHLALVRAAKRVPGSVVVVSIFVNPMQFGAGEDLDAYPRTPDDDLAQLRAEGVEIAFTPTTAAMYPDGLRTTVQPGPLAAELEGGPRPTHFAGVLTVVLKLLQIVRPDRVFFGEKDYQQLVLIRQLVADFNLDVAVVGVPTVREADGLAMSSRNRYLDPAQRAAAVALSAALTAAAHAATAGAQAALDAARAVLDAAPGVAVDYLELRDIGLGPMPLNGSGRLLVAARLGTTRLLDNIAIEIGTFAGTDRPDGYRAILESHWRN
For `O=C1c2ccccc2C(Nc2ccc(F)cc2F)N1CCN1CCOCC1` (stereo unspecified), the inhibition was 0%. `CC1CCCCC1NC(=O)c1ccc(N2CCCC2=O)cc1` (stereo unspecified) was tested, and the inhibition was 0%. For `CN(C)CCCN1c2ccccc2CCc2ccc(Cl)cc21`, the inhibition was 1%. Compound `Cc1ccc(NC(=O)CSc2nnc(NC(=O)CN3CCOCC3)s2)cc1` has an inhibition of 5%. `COc1cc(NC(=O)Nc2cccc(C(C)=O)c2)cc(OC)c1OC` showed an inhibition of 0%. `Cc1ccc(NC(=O)C2CCCN2C(=O)Oc2ccccc2)cc1` (stereo unspecified) showed an inhibition of 1%. `O=C(NCC(=O)N(Cc1cccs1)C(C(=O)NC1CCCC1)c1ccncc1)c1ccco1` (stereo unspecified) showed an inhibition of 4%. `O=C(CSc1ncn[nH]1)c1ccco1` was tested, and the inhibition was 0%. `CCN1CCN(c2nc3c(c(=O)n(C)c(=O)n3C)n2CCSc2ncccn2)CC1` gave an inhibition of 0%. In the case of `COCCn1c(=N)c(C(=O)NCCc2ccccc2)cc2c(=O)n3cccc(C)c3nc21`, the inhibition is reported as 3%. For `CC(=O)OCC(=O)[C@@]12OC(C)(C)O[C@@H]1C[C@H]1[C@@H]3C[C@H](F)C4=CC(=O)C=C[C@]4(C)[C@@]3(F)[C@@H](O)C[C@@]12C`, the inhibition was 1%. With `O=C(CN(c1ccc(F)cc1)S(=O)(=O)c1ccc2c(c1)OCCO2)NCC1CCCO1` (stereo unspecified) the inhibition was 0%. Work on `CCN(CC)CCCNc1oc(-c2cccc(Cl)c2)nc1C#N` yielded an inhibition of 0%. Compound `CCOc1nc2ccccc2nc1NS(=O)(=O)c1ccccc1` has an inhibition of 1%. Compound `COc1ccccc1N(CC(=O)NC1CCCC1)C(=O)c1csnn1` has an inhibition of 1%. Work on `COc1ccc(C(=O)CSc2nnc(C3CCCCC3)n2N)c(OC)c1` yielded an inhibition of 0%.
